# Bioassay records deposited in PubChem BioAssay by Johns Hopkins Ion Channel Center.
# An excerpt weighted towards active compounds, which were near 1.6% of everything screened.
# KCNQ2 pot: potentiators of rat KCNQ2 potassium channel; B-score at 10 µM; Potassium voltage-gated channel subfamily KQT member 2 (Rattus norvegicus), O88943; 310,000 compounds, 0.54% hits; CHO-K1 KCNQ2, FluxOR thallium flux fluorescence; active compounds read high;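 active = fluorescence ratio B-score at least 3 SD of library B-scores, with initial fluorescence B-score within 3 of them, cut at about 5.3 in these data; same plate scores as AID 2156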;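 also: B-score of peak minus minimum over baseline fluorescence ratio after K+ and Tl+ stimulus; positive B-score means potentiation of KCNQ2 with more thallium influx and brighter signal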
# Target sequence (O88943 whole entry, looked up): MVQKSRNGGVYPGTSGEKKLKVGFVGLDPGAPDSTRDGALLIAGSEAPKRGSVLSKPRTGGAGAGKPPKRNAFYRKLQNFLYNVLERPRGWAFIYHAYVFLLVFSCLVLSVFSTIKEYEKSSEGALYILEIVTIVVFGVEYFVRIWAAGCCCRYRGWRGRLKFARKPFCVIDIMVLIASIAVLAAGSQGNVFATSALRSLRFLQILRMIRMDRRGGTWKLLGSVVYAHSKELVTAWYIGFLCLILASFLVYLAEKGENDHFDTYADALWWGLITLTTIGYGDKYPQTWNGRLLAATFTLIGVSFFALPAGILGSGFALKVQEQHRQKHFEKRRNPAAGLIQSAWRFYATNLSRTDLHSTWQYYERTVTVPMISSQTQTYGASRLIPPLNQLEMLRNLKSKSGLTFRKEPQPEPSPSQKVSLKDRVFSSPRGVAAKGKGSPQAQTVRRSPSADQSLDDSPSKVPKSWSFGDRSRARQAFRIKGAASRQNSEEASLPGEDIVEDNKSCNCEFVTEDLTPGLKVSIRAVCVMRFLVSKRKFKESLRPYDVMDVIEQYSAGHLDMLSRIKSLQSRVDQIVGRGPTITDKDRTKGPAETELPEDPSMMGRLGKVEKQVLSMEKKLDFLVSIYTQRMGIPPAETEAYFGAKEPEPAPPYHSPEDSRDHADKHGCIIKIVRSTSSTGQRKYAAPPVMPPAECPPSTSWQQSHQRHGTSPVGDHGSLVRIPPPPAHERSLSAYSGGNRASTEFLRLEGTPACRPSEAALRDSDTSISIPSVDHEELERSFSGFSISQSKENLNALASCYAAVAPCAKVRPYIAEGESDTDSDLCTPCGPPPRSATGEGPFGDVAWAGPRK
# KCNQ2 block: rat KCNQ2 potassium channel inhibitors, primary screen, cell-based, CHO-K1, FluxOR thallium flux, B-score; 20 min; active compounds read low; AID 2156, 2009; Potassium voltage-gated channel subfamily KQT member 2 (Rattus norvegicus), O88943; B-score at 10 µM; 310,000 compounds, 1.1% hits;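 active = fluorescence ratio B-score at most minus 3 library SDs, with starting brightness B-score within 2 library SDs, cut at about -5.5 in these data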
# Numbers stand for hits; i = inactive; nt = no result given.
SMILES,KCNQ2 pot,KCNQ2 block
O=C(CS(=O)(=O)c1ccccc1)Nc1nnc(Cc2ccccc2)s1,nt,i
CC(C)CNC(=S)NNC(=O)c1ccco1,i,i
CCc1cc(C(=O)OC)c(NC(=O)C2CC(=O)NN2Cc2ccccc2)s1 (centres undefined),i,-5.9
COc1ccc(CCC(=O)OCC(=O)Nc2ccccc2)cc1,nt,i
C=CCC1CCCC(=O)N2CC[C@H](O)C12 (some centres undefined),nt,i
CC#C[C@]1(O)CC[C@H]2[C@@H]3CCC4=CC(=O)CCC4=C3[C@@H](c3ccc(N(C)C)cc3)C[C@@]21C,i,-5.92
Clc1ccc(COc2ccccc2CNCc2cccnc2)cc1,i,i
C/C(=N\NC(=O)c1cccc2ccccc12)c1ccccn1,nt,i
CCC/C=C(\CCC)C(NC(=O)c1ccc(C(F)(F)F)cc1)c1ccccc1 (centres undefined),i,-6.56
O=C(c1ccc(Br)cc1)N1CCC2(CC1)NCCc1[nH]cnc12,i,i
O=C(c1cc(=O)[nH]c2ccccc12)N(Cc1nnc(-c2ccccc2Cl)o1)C1CC1,i,i
CC(=O)N1CCN(CC(=O)Nc2cc(S(=O)(=O)N3CCOCC3)ccc2C)CC1,nt,i
CCn1c(C)cc(O)c(C(=O)Nc2cccc(Cl)c2)c1=O,i,i
C(=C\c1ccccc1)/CSc1nnc(-c2ccncc2)n1Cc1ccco1,nt,i
O=C(NCC1CCCO1)c1ccc(COc2ccccc2Br)cc1 (centres undefined),5.3,i
CCn1c2c(c(=N)c3c1CCC3)CCC2,nt,i
CCOC(=O)c1c(-c2ccc(Cl)cc2)csc1NC(=O)CNCc1ccco1,nt,i
Cc1nn(-c2ccccc2)nc1C(=O)Oc1cc(C(F)(F)F)nn1-c1ccccc1,i,i
O=C(/C=C/c1ccccc1)N1CCN(c2ccc([N+](=O)[O-])c(N3CCOCC3)c2)CC1,i,-6.4
N#CN(Cc1ccccc1)Cc1ccccc1,nt,i
CCCCCC(=O)Nc1cccc2ccccc12,5.7,i
CCN(CC)c1nc(C)c2c(c1C#N)CC(C)(C)OC2,i,-6.7
O=C(N/N=C/c1cccc(Oc2ccccc2)c1)c1cccc(Br)c1,nt,i
COc1ccc(-c2ccnc(SCC(=O)c3ccc(OC)c(OC)c3)n2)cc1,i,i
O=C(/C=C/c1ccccc1Cl)c1ccc(O)cc1,nt,i
SMILES,KCNQ2 pot,KCNQ2 block
O=C(N1CCN(c2ccc(F)cc2)CC1)C12CC3CC(CC(C3)C1)C2,nt,i
COc1ccc(NC2CCCN(C(=O)CCC(=O)c3ccc(F)cc3)C2)cc1 (centres undefined),i,i
CCCCCN1CC(=O)N2Cc3[nH]c4ccccc4c3C[C@H]2C1=O,nt,i
Cc1cc(C(C)(C)C)oc1C(=O)N(CC(=O)NC1CCCC1)c1ccc(F)cc1,nt,i
O=C(Nc1ccc(F)cc1)C1=CC(=O)N2CCN=C2S1,i,i
CC1CCCN(C(=O)c2ccc(-c3ccccc3Cl)o2)C1 (centres undefined),i,-7.4
Cc1ccc(N=Nc2ccc(O)cc2)c(Br)c1,i,-5.7
CC(C)c1nnc(NC(=O)c2cccc(NC(=O)C(F)(F)F)c2)s1,i,-5.9
Cc1cccc(NC(=O)C2(c3ccccc3)CC2(Cl)Cl)c1 (centres undefined),nt,i
C=C(C)c1cccc(C(C)(C)NC(=O)Nc2nncs2)c1,nt,i
CC(=O)c1cccc(S(=O)(=O)NCCC(=O)O)c1,i,i
COc1ccc(NC(=O)CSc2nnc(-c3ccoc3C)n2CCc2ccccc2)cc1,nt,i
Cc1cc(C)cc(NCc2cc3c(cc2[N+](=O)[O-])OCO3)c1,i,-6.2
CC(C)N(CCNC(=O)C1CCCN(c2ncnc3c2nc2n3CCCCC2)C1)Cc1ccccc1 (centres undefined),nt,i
CCOC(=O)C(Oc1ccc(=O)n(-c2ccccc2)n1)C(C)=O (centres undefined),i,i
C=CCNC(=S)Nc1sc2c(c1C(=O)OCC)CCN(C(=O)OCC)C2,nt,i
O=C(CCC1CCCC1)NNC(=O)c1ccccc1O,i,i
ClC(Cl)c1nnc(-c2ccccc2)c(-c2c[nH]c3ccccc23)n1,nt,i
CCOC(=O)C1(c2ccccc2)NC(c2ccccc2C)C2C(=O)N(c3ccc4c(c3)OCO4)C(=O)C21 (centres undefined),i,-6.96
COc1ccc(CNC(=O)CCc2c(C)nc3ncnn3c2C)cc1,i,i
Cc1cc(C)c(C)c(S(=O)(=O)NCC(=O)O)c1C,i,i
N#Cc1c(/N=C/C=C/c2ccccc2)sc2c1CCCC2,nt,i
Cc1cc(C)n(-c2nc3ccccc3c(=O)n2OCC(=O)Nc2c(C)cccc2C)n1,i,-6
CN(Cc1ccccc1)C(=S)NC(=O)c1ccc(-c2ccccc2)cc1,7.1,i
O=C(COc1ccc(Cc2ccccc2)cc1)c1ccc(F)cc1,6.7,i
SMILES,KCNQ2 pot,KCNQ2 block
CCCOc1ccc(OC(=O)c2ccc(Br)o2)cc1,nt,i
O=C(N/N=C/c1ccc([N+](=O)[O-])cc1)c1cccs1,nt,i
Cc1cc(S(=O)(=O)c2ccc([N+](=O)[O-])cn2)ccc1Br,nt,i
CCCCCCC1(C)NC(=S)N(c2ccccc2)N1 (centres undefined),nt,i
Cc1ccc2nc(C)c3c(c2c1)OC(C(C)(Cl)Br)C3 (centres undefined),i,-5.7
O=C1CC(O)(C(F)F)Oc2ccc3ccccc3c21 (centres undefined),i,i
CC(=O)Nc1ccc(NS(=O)(=O)c2cccc3nonc23)cc1,i,i
Cc1ccccc1-c1nc(CN2CCCC(C(=O)NCc3cccnc3)C2)c(C)o1 (centres undefined),9,i
COc1cccc(N2CCN(C(=O)c3cccc(N4C(=O)NC5CC4(C)Oc4c(OC)cccc45)c3)CC2)c1 (centres undefined),i,i
CCc1ccccc1Nc1nc(N)nc(COC(=O)c2cccn2C)n1,i,i
Cc1ccc(C)n1-c1sc2c(c1C#N)CCC(C)C2 (centres undefined),i,-7.8
CC1=C(C)[N+](=O)C2CCCCC2N1[O-] (centres undefined),nt,i
CCN(CC)S(=O)(=O)c1cc(-c2nnc(-c3ccc(Br)cc3)o2)ccc1Cl,i,-6.08
CCc1c(C(=O)NC(C)C2CCCO2)csc1C (centres undefined),nt,i
COc1ccccc1NC(=O)Cc1nnc(SCC(=O)NC2=NCCS2)n1C,nt,i
CCNC(=O)NC(=O)C(C)Oc1ccc(Br)cc1Br (centres undefined),nt,i
CC(C)(C)N(NC(=O)OCc1ccccc1)C(=O)c1ccccc1Cl,7.7,i
COc1cccc(-c2cc(C(=O)NC3CCCC3)c3ccccc3n2)c1,nt,i
Brc1ccc(-n2cc(-c3ccccc3)c3c(NN4CCOCC4)ncnc32)cc1,nt,i
Cc1ccc(C(c2nnnn2C2CCCC2)N2CCN(c3nc4ccccc4s3)CC2)cc1 (centres undefined),i,-6.38
CNC(=S)N/N=C/c1cc(Br)cc(Br)c1O,7.01,i
